Compound: Nc1ncnc2c1ncn2[C@@H]1O[C@H](COP(=O)(O)OP(=O)(O)OP(=O)(O)O)[C@@H](O)[C@H]1O [adenosine 5'-triphosphate]
Experiment: log2 fold change of tryptic peptide abundance, ligand vs vehicle (limited proteolysis) (log2 ratio); higher = more trypsin-susceptible (destabilized)
Conditions: ligand concentration: 5 mM; sample: E. coli desalted lysate; replicate design: treated before aliquoting
Procedure: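 HT-PELSA: desalted E. coli K-12 BW25113 lysate (with 12 mM MgCl2) incubated with 5 mM ATP (pH 7) or water for 30 min at 25 C, then a 4 min trypsin pulse at 22 C. Peptides were quantified by DIA-MS (4 replicates). Value is the peptide log2 fold change (treated/control); negative = stabilized. Scale: negative = ligand-stabilized region.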
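Note: lysate desalted by size exclusion to strip endogenous ATP, peptide intensities built from DIA-NN precursor signals, and peptides missing any value discarded before comparison.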

Sequence of UniProt Q46915 (Q46915 whole entry): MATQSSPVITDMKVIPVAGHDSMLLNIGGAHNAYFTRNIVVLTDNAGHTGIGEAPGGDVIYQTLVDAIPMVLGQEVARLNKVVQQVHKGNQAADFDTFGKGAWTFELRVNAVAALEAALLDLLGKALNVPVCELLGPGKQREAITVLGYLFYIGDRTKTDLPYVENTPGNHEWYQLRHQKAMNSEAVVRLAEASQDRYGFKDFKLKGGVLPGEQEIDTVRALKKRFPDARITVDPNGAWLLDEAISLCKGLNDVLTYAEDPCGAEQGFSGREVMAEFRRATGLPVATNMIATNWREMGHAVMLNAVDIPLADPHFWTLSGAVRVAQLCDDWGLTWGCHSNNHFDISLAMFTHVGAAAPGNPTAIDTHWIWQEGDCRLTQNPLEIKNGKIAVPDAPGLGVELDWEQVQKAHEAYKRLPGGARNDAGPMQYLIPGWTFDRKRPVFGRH
Sequence of UniProt P0AAS7 (P0AAS7 whole entry): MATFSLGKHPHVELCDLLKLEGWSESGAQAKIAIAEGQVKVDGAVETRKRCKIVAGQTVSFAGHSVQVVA
Sequence of UniProt P0ADV7 (P0ADV7 whole entry): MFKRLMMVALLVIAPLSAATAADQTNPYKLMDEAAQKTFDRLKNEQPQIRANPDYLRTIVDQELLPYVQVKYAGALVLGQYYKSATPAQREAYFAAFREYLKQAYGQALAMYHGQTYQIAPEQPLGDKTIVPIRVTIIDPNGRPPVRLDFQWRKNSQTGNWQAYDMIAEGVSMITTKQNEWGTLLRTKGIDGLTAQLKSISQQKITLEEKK
Sequence of UniProt P76545 (P76545 whole entry): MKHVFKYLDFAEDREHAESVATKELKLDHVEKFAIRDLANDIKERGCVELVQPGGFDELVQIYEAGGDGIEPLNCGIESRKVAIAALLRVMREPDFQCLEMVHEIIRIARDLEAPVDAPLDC
Sequence of UniProt P52101 (P52101 whole entry): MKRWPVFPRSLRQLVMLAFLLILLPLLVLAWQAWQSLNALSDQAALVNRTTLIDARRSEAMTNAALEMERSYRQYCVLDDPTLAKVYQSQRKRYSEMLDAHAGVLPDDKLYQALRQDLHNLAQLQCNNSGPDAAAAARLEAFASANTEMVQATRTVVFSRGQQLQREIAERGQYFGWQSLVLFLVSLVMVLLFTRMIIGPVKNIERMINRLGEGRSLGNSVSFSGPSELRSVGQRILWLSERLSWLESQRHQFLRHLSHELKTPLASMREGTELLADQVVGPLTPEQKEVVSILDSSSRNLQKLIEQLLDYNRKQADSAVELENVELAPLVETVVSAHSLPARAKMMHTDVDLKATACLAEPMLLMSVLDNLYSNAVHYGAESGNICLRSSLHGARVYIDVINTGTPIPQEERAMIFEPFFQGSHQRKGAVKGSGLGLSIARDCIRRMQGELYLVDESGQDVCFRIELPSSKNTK
Sequence of UniProt P08201 (P08201 whole entry): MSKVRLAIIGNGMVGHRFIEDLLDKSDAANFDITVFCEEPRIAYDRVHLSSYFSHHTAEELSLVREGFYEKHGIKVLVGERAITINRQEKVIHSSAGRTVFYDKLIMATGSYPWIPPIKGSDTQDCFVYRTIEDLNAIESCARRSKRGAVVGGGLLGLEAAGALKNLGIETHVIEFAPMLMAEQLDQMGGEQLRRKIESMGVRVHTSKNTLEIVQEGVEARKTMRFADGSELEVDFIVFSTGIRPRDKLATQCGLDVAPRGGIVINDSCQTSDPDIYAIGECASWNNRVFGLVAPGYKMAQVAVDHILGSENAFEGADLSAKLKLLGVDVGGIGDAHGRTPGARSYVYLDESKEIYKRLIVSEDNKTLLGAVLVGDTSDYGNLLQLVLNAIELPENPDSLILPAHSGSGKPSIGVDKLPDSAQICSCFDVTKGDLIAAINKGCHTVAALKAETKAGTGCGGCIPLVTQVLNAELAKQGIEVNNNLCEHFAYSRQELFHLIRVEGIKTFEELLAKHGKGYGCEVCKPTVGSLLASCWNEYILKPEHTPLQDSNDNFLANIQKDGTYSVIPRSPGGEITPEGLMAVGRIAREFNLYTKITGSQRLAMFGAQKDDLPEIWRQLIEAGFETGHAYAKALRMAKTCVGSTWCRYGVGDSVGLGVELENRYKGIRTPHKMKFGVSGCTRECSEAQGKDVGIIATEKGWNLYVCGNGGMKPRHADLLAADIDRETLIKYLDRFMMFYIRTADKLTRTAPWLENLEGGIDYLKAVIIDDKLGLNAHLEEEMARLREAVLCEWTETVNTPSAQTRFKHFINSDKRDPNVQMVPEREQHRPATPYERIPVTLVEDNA
Sequence of UniProt P39187 (P39187 whole entry): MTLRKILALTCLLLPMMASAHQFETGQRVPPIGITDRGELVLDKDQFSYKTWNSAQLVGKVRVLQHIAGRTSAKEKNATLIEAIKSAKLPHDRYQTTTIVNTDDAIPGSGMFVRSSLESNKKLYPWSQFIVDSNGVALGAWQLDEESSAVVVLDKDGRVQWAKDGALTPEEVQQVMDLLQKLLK

Row | Target | log2 fold change
1 | UniProt P08201 (peptide sequence: LIVSEDNK, peptide start residue: 359) | 1.35
2 | UniProt Q46915 (peptide sequence: AMNSEAVVR, peptide start residue: 181) | -0.607
3 | UniProt P39187 (peptide sequence: VLQHIAGR, peptide start residue: 63) | 0.842
4 | UniProt P16525 (peptide sequence: TTFEHIVTVESELPTAAR, peptide start residue: 122) | 0.318
5 | UniProt P0AAS7 (peptide sequence: LEGWSESGAQAK, peptide start residue: 20) | -0.938
6 | UniProt P0ADV7 (peptide sequence: LKNEQPQIR, peptide start residue: 42) | 0.525
7 | UniProt P76545 (peptide sequence: YLDFAEDREHAESVATK, peptide start residue: 7) | -2.38
8 | UniProt P52101 (peptide sequence: AMIFEPFFQGSHQR, peptide start residue: 414) | 0.36

Reference: the supplement of paper PMC12819154, “High-throughput peptide-centric local stability assay extends protein–ligand identification to membrane proteins, tissues and bacteria” (Nature Structural & Molecular Biology, 2025)
